This note sets out measurements from the supplement of paper PMC8728848.

Many of the other results were omitted from the sample, so the strongest signals are more common in it than they were.

Common to all, as to test: glycan array binding signal (z-score within array); higher = stronger binding
Conditions in all cases: glycan notation: IUPAC condensed, linker removed

For assay [1], the target named is Neu5Ac(a2-3)Gal(b1-3)GalNAc(b1-4)[Neu5Ac(a2-3)]Gal(b1-4)Glc. The method in brief:
(§1)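 From the Consortium for Functional Glycomics database, 3228 arrays were curated, keeping only those whose protein sequence was available. Binding is given as a within-array Z-score averaged across arrays sharing a protein sequence and across linkers. Negative Z-scores can be read as non-binding.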

Assay [2] addresses Neu5Ac(a2-3)Gal(b1-4)GlcNAc(b1-3)Gal(b1-4)[Fuc(a1-3)]GlcNAc. The method in brief:
as §1

In assay [3] the target is Neu5Ac(a2-3)Gal(b1-4)[Fuc(a1-3)]GlcNAc(b1-3)GalNAc. The method in brief:
as §1

Assay [4] addresses Neu5Ac(a2-6)Gal(b1-4)GlcNAc(b1-3)GalNAc. An outline of the steps:
as §1

Another assay addresses Neu5Ac(a2-6)GalNAc. An outline of the steps:
as §1

The next assay addresses Neu5Ac(a2-8)Neu5Ac. An outline of the steps:
as §1

The target of assay [5] is Neu5Ac(a2-8)Neu5Ac(a2-8)Neu5Ac(a2-3)[GalNAc(b1-4)]Gal(b1-4)Glc. The method in brief: as §1
The target of assay [6] is Neu5Ac(a2-8)Neu5Ac(a2-8)Neu5Ac(a2-8)Neu5Ac(a2-3)[GalNAc(b1-4)]Gal(b1-4)Glc. The method in brief:
as §1

Assay [7] concerns the target Neu5Ac9Ac(a2-6)Gal(b1-4)GlcNAc. The method in brief:
as §1

The target in assay [8] is Fuc(a1-2)Gal(b1-3)GlcNAc(b1-2)Man(a1-3)[Fuc(a1-2)Gal(b1-3)GlcNAc(b1-2)Man(a1-6)]Man(b1-4)GlcNAc(b1-4)[Fuc(a1-6)]GlcNAc. An outline of the steps: as §1
Another assay addresses Fuc(a1-2)Gal(b1-4)Glc6S. The method in brief:
as §1

Assay [9] addresses Fuc(a1-2)Gal(b1-4)GlcNAc(b1-3)Gal(b1-4)GlcNAc(b1-3)Gal(b1-4)GlcNAc. The method in brief: as §1
Assay [10] concerns the target Fuc(a1-2)Gal(b1-4)GlcNAc6S. An outline of the steps:
as §1

For assay [11], the target named is Fuc(a1-2)Gal(b1-4)[Fuc(a1-3)]GlcNAc. The method in brief: as §1
The target in assay [12] is Fuc(a1-2)Gal(b1-4)[Fuc(a1-3)]GlcNAc(b1-3)Gal(b1-4)[Fuc(a1-3)]GlcNAc(b1-3)Gal(b1-4)[Fuc(a1-3)]GlcNAc. The method in brief: as §1
The target of assay [13] is Fuc(a1-2)Gal6S(b1-4)GlcNAc. The method in brief: as §1
Assay [14] addresses Fuc(a1-2)[Gal(a1-3)]Gal(b1-3)GlcNAc(b1-2)Man(a1-3)[Fuc(a1-2)[Gal(a1-3)]Gal(b1-3)GlcNAc(b1-2)Man(a1-6)]Man(b1-4)GlcNAc(b1-4)GlcNAc. The method in brief:
as §1

The next assay concerns the target Fuc(a1-3)GlcNAc. An outline of the steps: as §1
Assay [15] has as its target Fuc(a1-3)[Gal3S(b1-4)]GlcNAc. The method in brief:
as §1

For the next assay, the target named is Fuc(a1-4)GlcNAc. The method in brief: as §1
Assay [16] addresses Gal(a1-3)Gal(b1-4)[Fuc(a1-3)]GalNAc. The method in brief:
as §1

A further assay deals with Gal(a1-4)GlcNAc. An outline of the steps:
as §1

Assay [17] has as its target Gal(b1-3)GlcNAc(b1-3)Gal(b1-4)[Fuc(a1-3)]GlcNAc(b1-6)[Gal(b1-3)GlcNAc(b1-3)]Gal(b1-4)Glc. An outline of the steps:
as §1

Assay [18] has as its target Gal(b1-3)GlcNAc(b1-3)GalNAc. An outline of the steps:
as §1

Assay [19] deals with Gal(b1-3)[GlcNAc(b1-6)]GlcNAc. The method in brief: as §1
Assay [20] deals with Gal(b1-4)GlcNAc(b1-2)[Gal(b1-4)GlcNAc(b1-4)]Man(a1-3)[GlcNAc(b1-4)][Gal(b1-4)GlcNAc(b1-2)Man(a1-6)]Man(b1-4)GlcNAc(b1-4)GlcNAc. An outline of the steps:
as §1

Assay [21] deals with Gal(b1-4)GlcNAc(b1-3)Gal(b1-4)[Fuc(a1-3)GlcNAc(b1-6)]Gal(b1-4)Glc. The method in brief: as §1
For the next assay, the target named is Glc(b1-4)Glc. The method in brief: as §1
For assay [22], the target named is GlcNAc(a1-3)Gal(b1-4)GlcNAc. The method in brief:
as §1

A further assay concerns the target GlcNAc(b1-3)Gal. An outline of the steps:
as §1

Assay [23] has as its target GlcNAc(b1-3)Gal(b1-3)GalNAc. The method in brief:
as §1

Assay [24] deals with GlcNAc(b1-3)[GlcNAc(b1-6)]Gal(b1-4)GlcNAc. The method in brief: as §1
Assay [25] addresses GlcNAc(b1-3)[GlcNAc(b1-6)]GlcNAc(b1-4)GlcNAc. An outline of the steps:
as §1

The target in assay [26] is GlcNAc(b1-4)Gal(b1-4)GlcNAc. The method in brief: as §1
For assay [27], the target named is GlcNAc6S(b1-3)Gal(b1-4)GlcNAc. An outline of the steps:
as §1

The target in assay [28] is Neu5Ac(a2-3)Gal(b1-3)GlcNAc6S. An outline of the steps:
as §1

In assay [29] the target is Neu5Ac(a2-3)Gal(b1-3)[Fuc(a1-4)]GlcNAc. The method in brief: as §1
The target of assay [30] is Neu5Ac(a2-3)Gal(b1-4)GlcNAc(b1-6)[Gal(b1-3)]GalNAc. The method in brief:
as §1

Assay [31] has as its target Neu5Ac(a2-3)Gal6S(b1-4)GlcNAc. The method in brief: as §1
The target of another assay is Neu5Ac(a2-3)GalNAc. An outline of the steps:
as §1

Assay [32] addresses Neu5Ac(a2-3)[Neu5Ac(a2-6)]GalNAc. The method in brief: as §1
Assay [33] deals with Neu5Ac(a2-6)Gal(b1-4)GlcNAc(b1-2)Man(a1-6)[GlcNAc(b1-2)Man(a1-3)]Man(b1-4)GlcNAc(b1-4)GlcNAc. The method in brief:
as §1

The target in assay [34] is Neu5Ac(a2-8)Neu5Ac(a2-3)[GalNAc(b1-4)]Gal(b1-4)Glc. An outline of the steps: as §1
For assay [35], the target named is Neu5Ac(a2-8)Neu5Ac(a2-8)Neu5Ac. An outline of the steps: as §1

B1: Tectonin 2 (Laccaria bicolor) (protein)
chain: MPWKGISGSLSRISAGSVTNVWGVNAANNIYRYTGDDAKPWVQIPGALTDIGAAADGTVWGVNAAGNIYRYVWDSNHWTQIKGALKRISAGSRTNVWGVNAGGAIYRYTGDDANPWVQIPGVLSDIGAGADGTVWGVNAAGEIYRYTGDQGDPNHWVKIPGALSAISAGIKTNVWGVNSANNIYTSTGDDKNPWLGIGGSLVDIGAGTDGVVWGVNAGGGIYRWIRD
As for B1, the “glycan array binding signal (z-score)” value in assay [1] is 2.34; in [2] it was 2.47; in assay [3] it was 2.62; in [4], 1.14; with Neu5Ac(a2-6)GalNAc, -0.325; in the assay with Neu5Ac(a2-8)Neu5Ac it was -0.07. Further, the “glycan array binding signal (z-score)” value is -0.445 in assay [5], 2.33 in assay [6] and 0.77 in assay [7].

B2: AAL (Aleuria aurantia), P18891 (protein)
chain: PTEFLYTSKIAAISWAATGGRQQRVYFQDLNGKIREAQRGGDNPWTGGSSQNVIGEAKLFSPLAAVTWKSAQGIQIRVYCVNKDNILSEFVYDGSKWITGQLGSVGVKVGSNSKLAALQWGGSESAPPNIRVYYQKSNGSGSSIHEYVWSGKWTAGASFGSTVPGTGIGATAIGPGRLRIYYQATDNKIREHCWDSNSWYVGGFSASASAGVSIAAISWGSTPNIRVYWQKGREELYEAAYGGSWNTPGQIKDASRPTPSLPDTFIAANSSGNIDISVFFQASGVSLQQWQWISGKGWSIGAVVPTGTPAGW
For the molecule B2, the “glycan array binding signal (z-score)” value in [8] was -0.012; with Fuc(a1-2)Gal(b1-4)Glc6S, 3.52; in assay [9], 3.03; in assay [10], 2.6; in assay [11] it was 2.51; in assay [12], 2.68. In addition, the “glycan array binding signal (z-score)” value in [13] was 2.6; in assay [14] it was -0.407; in the assay with Fuc(a1-3)GlcNAc, 2.85; in assay [15], 1.76; with Fuc(a1-4)GlcNAc it was 1.99; in assay [16] it was 2.52. Moreover, the “glycan array binding signal (z-score)” value with Gal(a1-4)GlcNAc was -0.498; in assay [17] it was 0.584; in assay [18], -0.414; in assay [19] it was -0.62; in assay [20] it was -0.348; in assay [21], 0.521. Also, the “glycan array binding signal (z-score)” value was -0.525 with Glc(b1-4)Glc; -0.512 in assay [22]; -0.501 with GlcNAc(b1-3)Gal; -0.515 in assay [23]; -0.514 in assay [24]; -0.567 in assay [25]. The “glycan array binding signal (z-score)” value was -0.525 in [26]; -0.391 in [27]; -0.493 in assay [28]; 1.33 in [29]; -0.444 in [30]; 1.5 in [31]. Further, the “glycan array binding signal (z-score)” value is -0.531 with Neu5Ac(a2-3)GalNAc; -0.551 in [32]; -0.423 in assay [33]; -0.499 in assay [34]; -0.526 in assay [35].
